The results in this text go back to PubChem BioAssay (NCATS).

Each structure is given as a SMILES string. “And” between values parts separate entries of the source, which are not always exact repeats. Equal entries are not always repeated. Records with an inconclusive call do not appear. A structure can be active in one record and inactive in another. The source made the active and inactive calls. The call rests on the fitted dose curve; in most records, active means well fitted inhibition curve with a large enough effect; inconclusive means small, poorly fitted or top-dose-only effect; inactive means flat fitted curve, though single readings scatter.
On the % scale 0 is the no-effect control and ±100 the full control effect; potency means the concentration at half of the fitted maximal effect.

The assay has as its system HEK293. As to the kind of experiment: Cytotoxic Profiling of Annotated Libraries Using Quantitative High-Throughput Screening (AID 1296008). Further: nearly all actives have a fitted effect of over 60% in size. Conditions: Five cell lines viability, CellTiter-Glo ATP luminescence, 48-72 h; max response: active compounds read low. From the text: Cell-based phenotypic screening is a commonly used approach to discover biological pathways, novel drug targets, chemical probes and high-quality hit-to-lead molecules. Many hits identified from high-throughput screening campaign are ruled out through a series of follow-up potency, selectivity/specificity, and cytotoxicity assays. Prioritization of molecules with little or no cytotoxicity for a more in-depth downstream evaluation influence the future direction of projects, so cytotoxicity profiling of the screening libraries at early stage is essential for increasing the likelihood of candidate success. […] For the annotated library, we also examined the primary targets and mechanistic pathways regularly associated with cell death. To our knowledge, this is the first study to use high-throughput screening to profile large libraries for cytotoxicity assessment in both normal and cancer cell lines. In summary, the results generated here constitutes a valuable resource for the scientific community and provides insight on identifying cytotoxic compounds with particular mechanisms of action, and prioritizing compounds with suitable cytotoxicity profile for further evaluation.
A pintool (Kalypsys) was used to transfer 23 nL of compound solution to the 1536-well assay plates. After 48 or 72 hr incubation at 37 degree Celsius, 5% CO2 and 95% humidity, 2.5 uL of CellTiter-Glo (Promega) was dispensed into each well using a dispenser (Aspect Automation, St. Paul, MN) with solenoid valves (Lee Valves, Westbrook CT). Plates were left at room temperature for 10 min before imaging the ATP-coupled luminescence using a ViewLux microplate imager (PerkinElmer, Waltham, MA).
In general terms: ATP-based viability assays read luminescence as a measure of living cells.
For the molecule `N=c1c2c(-c3ccccc3)c(-c3ccccc3)n(Cc3ccccc3)c2ncn1C1CCC(O)CC1` (stereo not given), the Potency was 418 nM (active).

For the molecule `CCN1C[C@]2(OC(=O)c3ccccc3NC(C)=O)CC[C@H](OC)[C@@]34[C@H]5CC6[C@@H](OC)C[C@](O)(C(C[C@@H]23)[C@@H]14)[C@@]5(O)[C@@H]6OC`, the max response was -8.41% (inactive).

As to `COC(=O)c1cncn1C(C)c1ccccc1` (stereo not given), the max response is -16.1% (inactive).

Take `CCC(=O)OC1CCC2C3CCC4=CC(=O)CC[C@@]4(C)C3CC[C@]12C` (stereo not given in full): the result was inactive.

In the case of `C=CCC1=C(C)C(OC(=O)C2C(C=C(C)C)C2(C)C)CC1=O` (stereo not given), the Potency is 19300 nM (active).

For `C#C[C@]1(O)C=C[C@@H]2[C@@H]3CCC4=CC(=O)CC[C@@H]4[C@H]3CC[C@@]21CC`, the max response was -3.75% (inactive).

For `CC(=O)Nc1ccc(OC[C@](C)(O)C(=O)Nc2ccc([N+](=O)[O-])c(C(F)(F)F)c2)cc1`, the molecule was called inactive and the max response was -11.2% (inactive).

In the case of `O=C(Oc1ccc([N+](=O)[O-])cc1)N1CCC(C(O)(c2ccc3c(c2)OCO3)c2ccc3c(c2)OCO3)CC1`, the max response was -16.1% (inactive).

Regarding `CCN1CCN(C(=O)Cc2ccc(Nc3ncc(F)c(Nc4ccc(C(=O)Nc5ccccc5Cl)cc4)n3)cc2)CC1`, the Potency is 3.72 µM (active) and 2.59 µM (active).

In the case of `COc1nn(CSP(=S)(OC)OC)c(=O)s1`, the Potency was 21700 nM (active).

With `CS(=O)(=O)c1ccc(C(=O)C2C(=O)CCCC2=O)c([N+](=O)[O-])c1`, the max response is -9.25% (inactive).

With `C1CCC(NC2CCCCC2)CC1`, the max response was 2.36% (inactive).

On to `C[C@@H]1O[C@@H](O[C@@H]2C=C3CC[C@@H]4[C@@H](CC[C@]5(C)[C@H](c6ccc(=O)oc6)CC[C@@]45O)[C@@]3(C)CC2)[C@H](O)[C@H](O)[C@H]1O`, for which the Potency is 16.6 nM (active).

For `O=[N+]([O-])c1ncc[nH]1`, the max response is -7.79% (inactive).

Consider `Nc1ccc(Cl)cc1`, for which the max response is 4.83% (inactive).

Consider `OCCCBr`, for which the result was inactive.

With `Cc1c(C(=O)Nc2cccc(C(F)(F)F)c2)cc(-c2ccccc2)n1CCCN1CCOCC1`, the Potency is 14.8 µM (active) and 14.6 µM (active).

`CC[C@@]1(O)C(=O)OCc2c1cc1n(c2=O)Cc2cc3ccccc3nc2-1`: the Potency was 41.8 nM (active).

Turning to `Oc1ccc2c3c1O[C@H]1[C@@H](O)C=C[C@H]4[C@@H](C2)NCC[C@@]341`, the max response was -17.4% (inactive).

`CO[C@H]1CCC(O[C@H]2C[C@H]([C@]3(C)CC[C@]4(C[C@H](O)[C@@H](C)[C@@H]([C@@H](C)C=C(C)C(=O)[C@H](C)C[C@H](C)C(=O)O)O4)O3)O[C@]3(O[C@@H]([C@H]4O[C@@](O)(CO)[C@H](C)C[C@H]4C)C[C@H]3C)[C@H]2C)O[C@H]1C` (stereo not given in full): the Potency is 590 nM (active).

Turning to `CC(Cc1ccc(O)cc1)NCC(O)c1cc(O)cc(O)c1` (stereo not given), the max response was -1.83% (inactive).

Turning to `CO/C=C(/C(=O)OC)c1ccccc1Oc1cc(Oc2ccccc2C#N)ncn1`, the Potency is 8630 nM (active).

As for `C[C@H]([C@H](O)CCC(C)(C)O)[C@H]1CC[C@@]2(O)C3=CC(=O)[C@@H]4C[C@@H](O)[C@@H](O)C[C@]4(C)[C@@H]3CC[C@]12C`, the molecule was called inactive.

For `O=c1[nH]c2ccc(Cl)cc2c(N[C@@H]2CN3CCC2CC3)c1-c1nc2ccccc2[nH]1`, the max response was -122% (inactive) and the Potency was 59 nM (active).

As to `C1=C2CCCN[C@H]2[C@@H]2C[C@H]1[C@@H]1CCCCN1C2`, the max response is 0.094% (inactive).

Regarding `c1cc2c(cc1[C@H]1OC[C@H]3[C@H]1CO[C@H]3c1ccc3c(c1)OCO3)OCO2`, the molecule was classed as inactive.

Regarding `CC[N+]1(CCOC(=O)C(O)(c2ccccc2)c2ccccc2)CCCCC1`, the molecule was classed as inactive.

For `C[C@]12CC[C@H]3[C@@H](CCC4=CC(=O)CC[C@@]43C)[C@H]1CC[C@H]2OC(=O)CCC1CCCC1`, the result was inactive.

Turning to `COc1ccc2c(c1)[C@]13CCCCC1C(C2)N(C)CC3` (stereo not given in full), the molecule was classed as inactive.

As for `S=C(SSC(=S)N1CCCCC1)N1CCCCC1`, the Potency was 944 nM (active).

Take `COCCOCCO`: the max response is -2.65% (inactive).

Consider `CCOC(=O)c1cncn1[C@H](C)c1ccccc1`, for which the molecule was classed as inactive.

In the case of `CC(C)[C@]12O[C@H]1[C@@H]1O[C@]13[C@]1(O[C@H]1C[C@H]1C4=C(CC[C@@]13C)C(=O)OC4)[C@@H]2O`, the Potency is 7.3 nM (active).

On to `CC(=O)O[C@@]12CO[C@H]1C[C@H](O)[C@@]1(C)C(=O)[C@H](O)C3=C(C)[C@@H](O)C[C@@](O)([C@@H](OC(=O)c4ccccc4)[C@@H]21)C3(C)C`, for which the Potency was 2960 nM (active).

For the molecule `CC[C@H]1C=CC=CC[C@@H](C)[C@H](O)[C@@](C)(O)C(=O)[C@@H](C)[C@H](O)[C@@H](C)C(=O)[C@@H](C)[C@H](O)[C@@H](C)C=CC(=O)O[C@@H]2[C@@H](C)[C@H](CC1)O[C@]1(CC[C@H](C)[C@H](C[C@@H](C)O)O1)[C@H]2C`, the Potency was 332 nM (active).

For `C[C@@]12OC(=O)[C@]1([C@@H](O)[C@@H]1C=CCCC1)NC(=O)[C@H]2CCCl`, the Potency was 74.3 nM (active).

Consider `C[N+](C)(C)CC(=O)O`, for which the max response was -2.82% (inactive).

Turning to `Fc1cc(Br)ccc1CBr`, the max response is -1.72% (inactive).
